Measured values published in PubChem BioAssay (Tox21).
Records with an inconclusive call do not appear. The source made the active and inactive calls. Unless noted, the call rests on the fitted dose curve; in most records, active means well fitted curve in the direction sought with a large enough effect in the repeat runs; inconclusive means weak or mixed curves; inactive means no such curve, though single readings can be large; an effect the other way counts as inactive or inconclusive.

Tests used:
[1] = molecular target: Luciferin 4-monooxygenase (Photinus pyralis) (UniProt P08659); assay: qHTS assay to identify small molecule inhibitors of firefly luciferase (AID 1224835); further: nearly all actives have a fitted effect of over 25% in size; further: potency means the concentration at half of the fitted maximal effect
Luciferin 4-monooxygenase (Photinus pyralis), sequence (P08659 whole entry, looked up): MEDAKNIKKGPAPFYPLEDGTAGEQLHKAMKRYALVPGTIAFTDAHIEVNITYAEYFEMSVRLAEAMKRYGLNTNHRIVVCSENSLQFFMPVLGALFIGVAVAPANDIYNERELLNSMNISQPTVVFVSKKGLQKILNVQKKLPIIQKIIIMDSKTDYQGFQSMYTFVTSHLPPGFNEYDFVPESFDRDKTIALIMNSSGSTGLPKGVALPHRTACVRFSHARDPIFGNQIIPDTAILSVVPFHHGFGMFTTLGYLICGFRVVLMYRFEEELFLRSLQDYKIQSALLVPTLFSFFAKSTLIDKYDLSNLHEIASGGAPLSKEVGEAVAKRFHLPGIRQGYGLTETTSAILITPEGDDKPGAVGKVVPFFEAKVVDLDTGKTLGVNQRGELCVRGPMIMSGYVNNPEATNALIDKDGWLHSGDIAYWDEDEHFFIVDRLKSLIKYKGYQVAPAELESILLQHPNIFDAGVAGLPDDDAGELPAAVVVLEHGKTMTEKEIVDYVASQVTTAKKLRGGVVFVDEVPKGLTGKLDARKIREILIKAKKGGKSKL
Outline: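 Quantitative HTS format; KM concentrations of both substrates. Purified P. pyralis FLuc activity quantified from luminescence images.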

[2] = qHTS assay to identify small molecule agonists of the constitutive androstane receptor (CAR) signaling pathway - cell viability counter screen (AID 1224836); further: nearly all actives have a fitted effect of over 45% in size
Outline: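 HepG2 cells stably carrying hCAR and a CYP2B6-2.2kb reporter were plated 4 h, then given compounds at 15 concentrations plus PK11195 (final 0.75 uM). After 23 h at 37 C, viability was read by CellTiter-Fluor fluorescence.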

[3] = qHTS assay to identify small molecule antagonists of the constitutive androstane receptor (CAR) signaling pathway - cell viability counter screen (AID 1224837); further: nearly all actives have a fitted effect of over 45% in size
Outline: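 Fluorescence from CellTiter-Fluor served as the viability signal. Human hepatoma HepG2 cells stably bearing hCAR and CYP2B6-2.2kb received compound plus CITCO (50 nM final) for 23 hr.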

[4] = qHTS assay to identify small molecule antagonists of the estrogen related receptor signaling pathway with the pleiotropic PPARgamma coactivator (PGC) from Tox21 10K library - cell viability counter screen (AID 1224840; active means well fitted cell-killing curve with a large enough effect in the repeat runs, not every such curve was filed as active; further: nearly all actives have a fitted effect of over 40% in size)
Outline: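 Compounds in DMSO, alongside positive and negative controls, were pinned onto PGC/ERR cells (2,000 per well). Exposure lasted 17.5 hours at 37 C, followed by a 30-minute CellTiter-Fluor incubation and fluorescence reading.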

[5] = molecular target: Thyrotropin receptor (Homo sapiens) (UniProt P16473); assay: qHTS assay to identify small molecule agonists of the thyroid stimulating hormone receptor (TSHR) signaling pathway (AID 1224843; calls by dose curve; further: nearly all actives have a fitted effect of over 45% in size)
Thyrotropin receptor (Homo sapiens), sequence (P16473 whole entry, looked up): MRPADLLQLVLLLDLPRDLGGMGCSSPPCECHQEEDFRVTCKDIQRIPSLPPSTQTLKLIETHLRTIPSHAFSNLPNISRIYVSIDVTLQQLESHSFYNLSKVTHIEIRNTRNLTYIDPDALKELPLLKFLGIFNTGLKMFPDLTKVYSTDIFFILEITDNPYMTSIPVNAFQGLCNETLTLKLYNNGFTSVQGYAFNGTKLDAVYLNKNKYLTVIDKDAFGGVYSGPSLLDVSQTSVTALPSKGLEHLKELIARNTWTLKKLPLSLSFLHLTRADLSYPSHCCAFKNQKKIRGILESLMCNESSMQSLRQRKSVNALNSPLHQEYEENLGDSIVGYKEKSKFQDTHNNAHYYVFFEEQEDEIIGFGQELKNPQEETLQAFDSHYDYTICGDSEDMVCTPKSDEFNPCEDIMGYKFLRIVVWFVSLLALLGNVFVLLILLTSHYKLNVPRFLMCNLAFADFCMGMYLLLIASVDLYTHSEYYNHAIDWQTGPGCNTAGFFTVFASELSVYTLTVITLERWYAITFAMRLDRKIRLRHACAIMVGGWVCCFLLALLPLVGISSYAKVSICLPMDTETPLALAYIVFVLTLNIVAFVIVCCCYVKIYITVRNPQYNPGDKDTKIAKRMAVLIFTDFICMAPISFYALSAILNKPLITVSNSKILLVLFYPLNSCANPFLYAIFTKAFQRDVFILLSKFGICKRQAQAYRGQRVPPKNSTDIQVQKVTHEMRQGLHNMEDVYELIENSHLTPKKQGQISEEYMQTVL
Outline: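 Cell line HEK293 with TSHR; density 800/well. Exposure 30 min RT. Readout HTRF cAMP (cAMP-d2/anti-cAMP-cryptate), 1 h RT before reading.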

[6] = qHTS assay to identify small molecule agonists of the hypoxia (HIF-1) signaling pathway - cell viability counter screen (AID 1224844; calls by dose curve; further: nearly all actives have a fitted effect of over 50% in size)
Outline: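 Luminescent ATP content (CellTiter-Glo, 30 min, room temperature) served as the viability measure in HRE-bla ME-180 cells exposed to compounds for 17 hrs in low-serum medium (0.5% dialyzed FBS).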

[7] = qHTS assay to identify small molecule agonists of H2AX (AID 1224845; active means well fitted activation curve with a large enough effect in the signal ratio in the repeat runs, not every such curve was filed as active; the % refers to the signal ratio)
Outline: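 Wild-type CHO-K1 cells plated overnight, then exposed 3 hr at 37C to compounds at 15 concentrations (0.76% DMSO). Lysed, then HTRF anti-pH2AX(S139)-cryptate/anti-H2AX-d2 detection after 24 hr at room temperature; emissions 665 and 620 nm.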

[8] = qHTS assay to identify small molecule agonists of the hypoxia (HIF-1) signaling pathway (AID 1224846; active means well fitted activation curve with a large enough effect in the signal ratio in the repeat runs, not every such curve was filed as active; the % refers to the signal ratio)
Outline: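 Measured by blue/green FRET after loading CCF4-AM: beta-lactamase expressed from a hypoxia response element in ME-180 cells. Test agents were delivered in DMSO and left 17 hrs; cells had been plated 5 hrs earlier in low-serum (0.5% dialyzed FBS) medium.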

[9] = A CellTox Green Cytotoxicity Assay to monitor cytotoxicity in HEK293 cells - 0 hour (AID 1224869); further: nearly all actives have a fitted effect of over 50% in size
Outline: (§1)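 Each value comes from one timepoint of a single continuous run in which HEK293 cells with CellTox Green were exposed to compound for up to 40 h at 37 C, dye fluorescence rising with cell death.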

[10] = qHTS RealTime-Glo MT Cell Viability Assay in HepG2 cells - 40 hour (AID 1224870); further: nearly all actives have a fitted effect of over 50% in size
Outline: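 HepG2 cells mixed with RealTime-Glo MT reagents (NanoLuc plus cell-permeant prosubstrate) were seeded at 600 cells/well, incubated 5 h at 37 C/5% CO2, then pinned with compounds in DMSO; nonlytic luminescence tracked viability during 40 h treatment.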

[11] = A CellTox Green Cytotoxicity Assay to monitor cytotoxicity in HEK293 cells - 40 hour (AID 1224871); further: nearly all actives have a fitted effect of over 45% in size; further: potency means the concentration at half of the fitted maximal effect
Outline: as §1

[12] = qHTS assay to identify small molecule agonists of H2AX - cell viability counter screen (AID 1224847; calls by dose curve; further: top concentration of the series differs between compounds; nearly all actives have a fitted effect of over 30% in size)
Outline: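 Wild-type CHO-K1 cells (10% FBS medium) were plated overnight at 37C, exposed to compounds at 15 concentrations for 3 hr at 37C (0.76% DMSO final), and viability was read as CellTiter-Glo luminescence after 30 min at room temperature.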

[13] = qHTS RealTime-Glo MT Cell Viability Assay in HepG2 cells - 24 hour (AID 1224867); further: nearly all actives have a fitted effect of over 50% in size
Outline: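 Luminescence read-out: viable HepG2 cells reduce a prosubstrate to a NanoLuc substrate, giving a signal proportional to live cell number. Reads taken at 0, 8, 16, 24, 32 and 40 h of compound exposure at 37 C.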

[14] = molecular target: Nuclear receptor subfamily 1 group I member 3 (Homo sapiens) (UniProt Q14994); assay: qHTS assay to identify small molecule antagonists of the constitutive androstane receptor (CAR) signaling pathway (AID 1224838); further: nearly all actives have a fitted effect of over 40% in size
Nuclear receptor subfamily 1 group I member 3 (Homo sapiens), sequence (Q14994 whole entry, looked up): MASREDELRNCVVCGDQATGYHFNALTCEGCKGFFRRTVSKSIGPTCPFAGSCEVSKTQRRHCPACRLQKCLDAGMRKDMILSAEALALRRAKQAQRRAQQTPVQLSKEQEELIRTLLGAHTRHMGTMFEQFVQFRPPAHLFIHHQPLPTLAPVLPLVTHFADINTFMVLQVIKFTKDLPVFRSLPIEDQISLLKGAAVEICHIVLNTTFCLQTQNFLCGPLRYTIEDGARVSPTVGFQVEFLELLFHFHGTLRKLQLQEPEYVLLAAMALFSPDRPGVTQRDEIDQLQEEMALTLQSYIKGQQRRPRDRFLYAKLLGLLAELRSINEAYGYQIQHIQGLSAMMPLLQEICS
Outline: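 Quantitative HTS in double-stable HepG2-CYP2B6-hCAR cells. After 4 h plating, cells get compound (15 concentrations) and CITCO at 50 nM final, incubate 24 h at 37 C, then ONE-Glo luminescence is read.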

[15] = molecular target: Nuclear receptor subfamily 1 group I member 3 (Homo sapiens) (UniProt Q14994); assay: qHTS assay to identify small molecule agonists of the constitutive androstane receptor (CAR) signaling pathway (AID 1224839); further: nearly all actives have a fitted effect of over 15% in size; further: potency means the concentration at half of the fitted maximal effect;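 on activation: HepG2 cells stably carrying human CAR and a CYP2B6 luciferase reporter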
Outline: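 HepG2 cells stably expressing hCAR and a CYP2B6-2.2kb luciferase reporter were treated with compounds at 15 concentrations plus 0.75 uM PK11195 (final) for 24 h at 37 C; luminescence was read after ONE-Glo addition.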

[16] = qHTS assay to identify small molecule antagonists of the estrogen related receptor signaling pathway with the pleiotropic PPARgamma coactivator (PGC) from Tox21 10K library (AID 1224841; call rule not given here)
Outline: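 Compound exposure ran 18 hours at 37 C in PGC/ERR cells (2,000/well) that had first rested 6 hours in a 37 C/5% CO2 incubator. Luciferase activity was then detected with One-Glo after a 30-minute room-temperature step.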

[17] = qHTS assay to identify small molecule agonists of the estrogen related receptor signaling pathway with the pleiotropic PPARgamma coactivator (PGC) from Tox21 10K library (AID 1224842); further: nearly all actives have a fitted effect of over 15% in size; further: potency means the concentration at half of the fitted maximal effect
Outline: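 PGC/ERR reporter cells (NTP line) were seeded 2,000 per well, rested 6 h at 37 C/5% CO2, then pin-dosed with compounds in DMSO for 18 h at 37 C; luciferase read by One-Glo luminescence after 30 min at room temperature.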

[18] = qHTS assay to identify small molecule agonists of the estrogen related receptor (ERR) signaling pathway from Tox21 library (AID 1224849; calls by dose curve; further: nearly all actives have a fitted effect of over 15% in size); conditions: ERR reporter cell line, ONE-Glo luciferase, 18 h; at 92.4 µM (top of the series) unless noted
Outline: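 We plated ERR reporter cells, waited 6 h, added compounds in DMSO by pin tool and incubated them 18 h at 37 C. ONE-Glo was then added and luminescence read after 30 min.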

[19] = qHTS RealTime-Glo MT Cell Viability Assay in HEK293 cells - 32 hour (AID 1224868); further: nearly all actives have a fitted effect of over 50% in size; further: potency means the concentration at half of the fitted maximal effect
Outline: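 Nonlytic real-time viability readout: viable cells convert prosubstrate to NanoLuc substrate, giving luminescence proportional to live cell number. HEK293, 600 cells/well, compound added after 5 h, continuous culture at 37 C.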

[20] = qHTS assay to identify small molecule antagonists of the estrogen related receptor (ERR) signaling pathway from Tox21 library (AID 1224848); further: nearly all actives have a fitted effect of over 50% in size
Outline: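 Screening used an ERR reporter line supplied by NTP, exposed for 18 h at 37 C to library compounds delivered in DMSO. Signal was luciferase luminescence developed with ONE-Glo at room temperature for 30 min.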
On the % scale 0 is the no-effect control and ±100 the full control effect.

Cc1cc(C)n(CO)n1
inactive: Potency [1] | Potency [2] | Potency [3] | Potency [4] | Potency [5] | Potency [6] | Potency [7] | outcome [8] | Potency [9] | Potency [10] | Potency [11]

C=CC(C)CCC=C(C)C (configuration not stated)
inactive: Potency [1] | Potency [2] | Potency [3] | Potency [4] | Potency [5] | Potency [6] | Potency [7] | Potency [12] | outcome [13] | Potency [9] | Potency [10] | Potency [11]

COc1cccc([C@H](O)C2CCN(CCc3ccc(F)cc3)CC2)c1OC
inactive: Potency [1] | Potency [2] | Potency [3] | Potency [4] | Potency [5] | Potency [6] | Potency [7] | outcome [8] | outcome [13] | Potency [9] | Potency [10] | Potency [11]

CCn1nc(Cc2ccccc2)cc1C1CCN(C[C@H]2C[C@H](N(C)[C@@H](C(=O)O)C(C)C)C[C@@H]2c2cccc(F)c2)CC1
inactive: Potency [1] | Potency [2] | Potency [14] | Potency [15] | Potency [4] | Potency [16] | Potency [17] | Potency [5] | Potency [7] | outcome [8] | Potency [12] | activity change, positive = activation [18] -18.7% | outcome [13] | Potency [9] | Potency [10] | Potency [11]

CC(C)=CCC/C(C)=C/C=N/O
inactive: Potency [1] | Potency [2] | Potency [14] | Potency [15] | Potency [4] | Potency [6] | Potency [7] | outcome [8] | Potency [12] | outcome [13] | Potency [19] | Potency [9] | Potency [10]

CCCCCCCCCCCCN1CCOCC1
inactive: Potency [1] | Potency [2] | Potency [14] | Potency [15] | Potency [4] | Potency [16] | Potency [17] | Potency [5] | Potency [6] | outcome [8] | Potency [12] | Potency [20] | activity change, positive = activation [18] -8.24% | outcome [13] | Potency [19] | Potency [9] | Potency [10] | Potency [11]

CCc1ccc2c(c1)C(=O)c1ccccc1C2=O
active: Potency [1] 5.03 µM | Potency [15] 27.3 µM
inactive: Potency [2] | Potency [14] | Potency [4] | Potency [6] | Potency [7] | outcome [8] | outcome [13] | Potency [19] | Potency [9] | Potency [10] | Potency [11]

COc1ccc(/C=C/c2cc(OC)cc(=O)o2)cc1
active: Potency [1] 5.15 µM | Potency [15] 6.26 µM | Potency [17] 7.88 µM | activity change, positive = activation [18] 55.8% [at 42.5 µM] | Potency [19] 11.2 µM
inactive: Potency [2] | Potency [14] | Potency [4] | Potency [6] | outcome [8] | Potency [20] | outcome [13] | Potency [9] | Potency [10] | Potency [11]

Cc1c(Cl)cccc1[N+](=O)[O-]
inactive: Potency [1] | Potency [2] | Potency [3] | Potency [4] | Potency [6] | Potency [7] | Potency [12] | outcome [13] | Potency [19] | Potency [9] | Potency [11]

O=C(O)c1c2ccccc2cc2ccccc12
inactive: Potency [1] | Potency [2] | Potency [3] | Potency [4] | Potency [5] | Potency [6] | Potency [12] | Potency [9] | Potency [10]
active: Potency [11] 34.6 µM

CC(C)=CCCC(C)C=O (configuration not stated)
inactive: Potency [1] | Potency [2] | Potency [14] | Potency [15] | Potency [4] | Potency [5] | Potency [7] | outcome [8] | Potency [12] | Potency [19] | Potency [9] | Potency [10] | Potency [11]

CC(C(=O)O)c1ccc2c(c1)Cc1cccnc1O2 (configuration not stated)
inactive: Potency [1] | Potency [2] | Potency [3] | Potency [4] | Potency [5] | Potency [7] | outcome [8] | Potency [12] | outcome [13] | Potency [19] | Potency [9] | Potency [10] | Potency [11]

CCCCCCCCS
inactive: Potency [1] | Potency [2] | Potency [3] | Potency [4] | Potency [6] | Potency [7] | outcome [8] | Potency [19] | Potency [9] | Potency [10] | Potency [11]

CC(C)(C)c1cc(C=O)cc(C(C)(C)C)c1O
inactive: Potency [1] | Potency [2] | Potency [3] | Potency [4] | Potency [5] | Potency [6] | Potency [7] | outcome [8] | Potency [12] | outcome [13] | Potency [19] | Potency [9] | Potency [11]

Cc1ccc(NC=O)c(C)c1
inactive: Potency [1] | Potency [2] | Potency [3] | Potency [4] | Potency [5] | Potency [7] | outcome [8] | Potency [12] | outcome [13] | Potency [9] | Potency [10] | Potency [11]

CCCC1CCOC(C)S1 (configuration not stated)
inactive: Potency [1] | Potency [2] | Potency [3] | Potency [6] | Potency [7] | outcome [8] | outcome [13] | Potency [9] | Potency [10]

O=C(O)c1cc(C(=O)O)cc([N+](=O)[O-])c1
inactive: Potency [1] | Potency [2] | Potency [14] | Potency [15] | Potency [4] | Potency [6] | Potency [7] | outcome [8] | Potency [12] | outcome [13] | Potency [19] | Potency [9] | Potency [10] | Potency [11]

CCc1c(C)[nH]c2c1C(=O)C(CN1CCOCC1)CC2 (configuration not stated)
inactive: Potency [1] | Potency [2] | Potency [3] | Potency [4] | Potency [5] | Potency [6] | Potency [7] | Potency [12] | outcome [13] | Potency [19] | Potency [9] | Potency [10] | Potency [11]

FC(F)(Cl)C(F)(Cl)Cl
inactive: Potency [2] | Potency [3] | Potency [14] | Potency [15] | Potency [4] | Potency [5] | Potency [6] | Potency [7] | outcome [8] | outcome [13] | Potency [19] | Potency [9] | Potency [11]
